Measurements as given in PubChem BioAssay AID2284366 (EPA ToxCast).
Inconclusive results are not listed. The source made the active and inactive calls. Rule for the calls: active = hit-call score of the fitted dose curve at least 0.9, where 1 is the maximum; inconclusive = response in the unintended direction; inactive = score below 0.9.

The molecules below were run on zebrafish Peroxisome Proliferator-activated Receptor gamma (PPARg), gene 557037 (assay: ATG_zfPPARg_EcoTox2: Attagene TRANS-FACTORIAL EcoTox-2 HepG2 Assay for zebrafish Peroxisome Proliferator-activated Receptor gamma (PPARg)).
Description: ATG_EcoTox2 is a cell-based, multiplexed assay created by modifying the existing Attagene TRANS-FACTORIAL system to include a panel of nuclear receptors from some or all the following species: human (Homo sapiens), african clawed frog (Xenopus laevis), rainbow trout (Oncorhynchus mykiss), japanese medaka (Oryzias latipes), and zebrafish (Danio rerio). The ECOTOX2-FACTORIAL format uses HepG2, a human liver cell line, with measurements taken at 24 hours after chemical dosing in a 24-well plate. ATG_zfPPARg_EcoTox2 is one of 29 assay components calculated in the ATG_EcoTox2 assay. It is designed to make measurements of mRNA induction, a form of inducible reporter, as detected with fluorescence intensity signals by Reverse transcription polymerase chain reaction (RT-PCR) and Capillary electrophoresis technology.The assay endpoint ATG_zfPPARg_EcoTox2 was analyzed in the positive analysis fitting direction relative to DMSO as the negative control and baseline of activity. Using a type of inducible reporter, measures of mRNA for gain-of-signal activity can be used to understand the reporter gene at the transcription factor-level as they relate to the gene PPARg. Furthermore, this assay endpoint can be referred to as a primary readout, because this assay has produced multiple assay endpoints where this one serves a reporter gene function. To generalize the intended target to other relatable targets, this assay endpoint is annotated to the nuclear receptor intended target family, where the subfamily is non-steroidal.
Human liver HepG2 cells are transiently transfected with multiple reporter transcription units (MRTUs) in 6-well plates using FuGene 6 reagent (Roche; 3 ml FuGene/1 mg DNA). The MRTU constructs are regulated by a cis-regulating element (promoter). Each RTU expresses a GAL4-UAS that regulates the transcription of a nearby target reporter gene sequence. A major difference between the CIS and TRANS system is that in CIS activities of endogenous TFs are measured, whereas the TRANS assay evaluates changes in activities of exogenous, chimeric NR-Gal4 proteins. […] At the end of 24 hour incubation, total RNA was isolated using TriZol reagent (Invitrogen). The isolated RNA is then reverse-transcribed using oligo(dT) primer and Mo-MLV reverse transcriptase (Invitrogen) with DNAse I (Ambion) treatment for 30 min. The one-tenth of the produced cDNA was amplified by PCR using Taq DNA polymerase (Invitrogen) and two reporter sequence-specific primers. The PCR products were fluorescently labeled by primer extension with 6-arboxyfluorescein (6-FAM) 5'-labeled reporter sequence-specific primer (2 min at 95 C, 20 s at 68 C and 10 min at 72 C) and these products were digested with 5U of HpaI (New England Biolabs) for 2h at 37 C. The fragments were purified using Qiaquick PCR columns (Qiagen), analyzed on an ABI 3130xL genetic analyzer (Applied Biosystems) with peak positions identified by using a set of X-rhodamine (ROX)-labeled MapMarker1000 molecular weight standards (BioVentures). The raw capillary electrophoresis data was processed using Attagraph software (Attagene).
With `Cc1c(C)c2c(c(C)c1O)CCC(C)(COc1ccc(CC3SC(=O)NC3=O)cc1)O2` (stereo not given) the outcome was “inactive”. `C[C@@H]1C[C@H]2[C@@H]3CCC4=CC(=O)C=C[C@]4(C)[C@@]3(F)[C@@H](O)C[C@]2(C)[C@@]1(O)C(=O)COP(=O)(O)O` was tested, and the outcome was “inactive”. For `Cc1nc(-c2ccc(C(F)(F)F)cc2)sc1C(=O)NCc1ccc(OC(C)(C)C(=O)O)cc1`, the AC50 was 21.3 µM (active). In the case of `CC(C)OC(=O)C(C)(C)Oc1ccc(C(=O)c2ccc(Cl)cc2)cc1`, the outcome is reported as “inactive”. For `CC(C)(Oc1ccc(Cl)cc1)C(=O)O`, the outcome was “inactive”. In the case of `C[C@]12C=CC(=O)C=C1CC[C@@H]1[C@@H]2C(=O)C[C@@]2(C)[C@H]1CC[C@]2(O)C(=O)CO`, the outcome is reported as “inactive”. With `CN(CCOc1ccc(CC2SC(=O)NC2=O)cc1)c1ccccn1` (stereo not given) the outcome was “inactive”. For `C=C(c1ccc(C(=O)O)cc1)c1cc2c(cc1C)C(C)(C)CCC2(C)C`, the AC50 was 2.23 µM (active). With `Cc1cccc(Nc2cc(Cl)nc(SCC(=O)O)n2)c1C` the outcome was “inactive”. `Cc1ccc(C)c(OCCCC(C)(C)C(=O)O)c1` was tested, and the outcome was “inactive”.
